Sampled rows, rich in hits. Any-hit rate of the full collection: about 11%.
HP1b chromo inh: HP1-beta chromodomain-methylated histone interaction inhibition; P83916; AlphaScreen HP1-beta / biotin-H3K9me3 peptide binding; Potency, µM (top dose mostly 114 µM), for inactives: at the highest dose activity change, negative = inhibition, hits mostly inhibitors; hit rate 0.56% among 390,000; also: potency is read from the fitted curve at half-maximal effect; nearly all actives have a fitted effect of over 70% in size
Target sequence (P83916 whole entry, looked up): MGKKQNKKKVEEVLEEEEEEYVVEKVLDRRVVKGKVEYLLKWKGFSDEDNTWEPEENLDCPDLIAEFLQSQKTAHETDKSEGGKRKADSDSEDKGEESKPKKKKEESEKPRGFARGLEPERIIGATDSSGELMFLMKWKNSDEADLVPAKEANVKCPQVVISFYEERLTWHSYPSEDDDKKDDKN
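AlphaScreen: HP1-beta (50 nM) preformed 30 min with biotin-H3(1-18)K9me3 peptide (50 nM) in PBS pH 7.4, 0.01% Tween-20. Compound added for 30 min at RT, then streptavidin donor/nickel chelate acceptor beads (10 ug/mL) for 30 min.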
JMJD2A Tudor: inhibitors of human JMJD2A Tudor domain. hit rate 4.4% among 390,000. AlphaScreen JMJD2A-Tudor / H3K4me3 peptide binding. Potency, µM (highest dose often 114 µM), for inactives: top-dose activity change, negative = inhibition, hits mostly inhibitors. AID 504339. O75164; also: potency is read from the fitted curve at half-maximal effect; % is scaled to controls: 0 for no effect and ±100 for the full control effect; nearly all actives have a fitted effect of over 50% in size
BAZ2B inh: blocks human BAZ2B. AlphaScreen BAZ2B-H3K14Ac peptide displacement. Potency, µM (doses to about 114 µM), inactives show at the top dose activity change, negative = inhibition, usual class: inhibitors. hit rate 4.4% among 360,000. AID 504333; also: potency is read from the fitted curve at half-maximal effect; % is scaled to controls: 0 for no effect and ±100 for the full control effect; nearly all actives have a fitted effect of over 60% in size
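BAZ2B 50 nM plus b-H3(5-23)K14Ac 50 nM, PBS pH 7.4/0.01% Tween-20, 30 min RT; compound added (max 110 uM), 30 min RT; streptavidin donor/Ni-chelate acceptor beads 10 ug/mL final, 20 min dark; AlphaScreen read.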
L3MBTL1 inh: L3MBTL1 (human) inhibition. Q9Y468. AlphaScreen L3MBTL1–H3K9me1 peptide binding. Potency, µM (doses to about 57.1 µM), without a hit: top-dose activity, negative = inhibition, hits mostly inhibitors. hit rate 0.66% among 230,000. AID 485360; also: potency is read from the fitted curve at half-maximal effect; % is scaled to controls: 0 for no effect and ±100 for the full control effect; nearly all actives have a fitted effect of over 60% in size
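AlphaScreen assay: L3MBTL1 (50 nM final) was preincubated 30 min at room temperature with biotinylated H3(1-15)K9me1 peptide (75 nM final), then 30 min with library compounds; streptavidin donor and nickel chelate acceptor beads (10 ug/mL final) added, 30 min dark.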
G9a inh-1: blocks human histone lysine methyltransferase G9a. Potency, µM (titrated, usually from 102 µM), for inactives: at the top dose activity, negative = inhibition, usual class: inhibitors. AID 504332. Q96KQ7. G9a H3K9 monomethylation, AlphaScreen, 2 h. hit rate 8.8% among 350,000; also: potency is read from the fitted curve at half-maximal effect; % is scaled to controls: 0 for no effect and ±100 for the full control effect; nearly all actives have a fitted effect of over 75% in size
Target sequence (Q96KQ7 913-1193 limits assumed): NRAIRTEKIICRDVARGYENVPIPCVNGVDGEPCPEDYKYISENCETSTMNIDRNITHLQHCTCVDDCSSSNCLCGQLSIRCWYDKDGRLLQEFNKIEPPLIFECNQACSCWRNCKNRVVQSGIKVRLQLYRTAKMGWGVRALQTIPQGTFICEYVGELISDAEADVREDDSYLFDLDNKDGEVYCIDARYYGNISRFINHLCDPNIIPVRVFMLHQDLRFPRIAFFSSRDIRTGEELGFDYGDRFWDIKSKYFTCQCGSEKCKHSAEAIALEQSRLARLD
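AlphaScreen detection with an anti-monomethyl H3K9 antibody quantified product after a 2 h room-temperature reaction containing 500 nM biotinylated H3K9 peptide, 20 µM SAM and 20 nM enzyme, which had been preincubated 15 min with compound.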
JMJD2E inh: JMJD2E (human) demethylase inhibition, confirmation. Potency, µM (series often up to 56.8 µM), for the others: at the top dose activity change, negative = inhibition, most hits filed as inhibitors. hit rate 93% among 140. Recombinant JMJD2E, FDH-coupled NADH fluorescence (FDH is formaldehyde dehydrogenase). AID 2677. shares compounds with JMJD2A Tudor
FDH counter: blocks Pseudomonas putida formaldehyde dehydrogenase, flagging JMJD2E artifacts. shares compounds with JMJD2A Tudor. FDH enzyme assay, NADH fluorescence kinetic. Potency, µM (top dose mostly 56.7 µM), for the others: at the highest dose activity, negative = inhibition, hits mostly inhibitors. hit rate 10% among 140
JMJD2E MALDI inh: human KDM4E demethylase inhibition. hit rate 90% among 45. recombinant JMJD2E demethylation, MALDI-TOF-MS. Potency, µM, most hits filed as inhibitors. AID 2688. shares compounds with JMJD2A Tudor;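 active = compounds whose IC50 for blocking JMJD2E demethylation is below 100 µM; inconclusive = dose dependent effect but IC50 above 100 µM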
G9a inh-2: confirmation of human histone methyltransferase G9a inhibitors; Potency, µM, actives largely listed as inhibitors; shares compounds with JMJD2A Tudor; G9a H3K9 monomethylation, AlphaScreen, 2 h; hit rate 89% among 370; also: potency is read from the fitted curve at half-maximal effect; nearly all actives have a fitted effect of over 65% in size
RGS4 inh: inhibits human RGS4, hit validation; shares compounds with JMJD2A Tudor; RGS4 GAP activity, Transcreener GDP fluorescence polarization; Potency, µM, hits mostly inhibitors; hit rate 80% among 25; AID 602388
Target sequence (P49798 whole entry, looked up): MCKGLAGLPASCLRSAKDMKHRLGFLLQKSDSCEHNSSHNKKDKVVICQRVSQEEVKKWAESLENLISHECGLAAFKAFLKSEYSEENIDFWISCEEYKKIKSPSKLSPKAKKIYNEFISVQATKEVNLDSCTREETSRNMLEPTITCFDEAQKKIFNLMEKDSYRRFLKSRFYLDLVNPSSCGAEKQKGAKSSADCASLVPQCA
Active calls of the source: *; ? = inconclusive; . = not tested or not shown; [ ] = another dose, or the depositor's remark. Unless noted, calls follow the shape of the dose curve; as a rule, active = well fitted curve in the direction sought with a large enough effect; inconclusive = small, poorly fitted or top-dose-only effect, or another doubt; inactive = no such curve, though single readings can be large; an effect the other way counts as inactive or inconclusive.

SMILES	HP1b chromo inh	JMJD2A Tudor	BAZ2B inh	L3MBTL1 inh	G9a inh-1	G9a inh-2	others
CCn1c(SCC(=O)Nc2cc(C)ccc2F)nnc1-c1ccccc1O	33%	-1%	2%	.	-3%[59 µM]	.
CCOC(=O)C1(Cc2cccc(F)c2)CCN(C2CCOCC2)CC1	29%	-13%	0%	-5%	5%	.
Cc1cc2cc(C(c3nnnn3Cc3ccco3)N3CCc4ccccc43)c(=O)[nH]c2cc1C (stereo not drawn)	-19%	?	?	-29%	11µM*	.	RGS4 inh=6.7*
COc1ccc(C(=O)COC(=O)CN2CC(=O)Oc3ccccc32)cc1Br	-7%	35µM*	25µM*	.	?	25*
CCN(CC)c1ccc(NC(=O)Nc2cccc(C(C)=O)c2)cc1	-69%	35µM*	32µM*	.	1.8µM*	3.2*
O=C(Nc1nnc(-c2ccccc2)s1)C1CCCN(C(=O)c2ccoc2)C1 (stereo not drawn)	?	-33%	.	.	.	.	RGS4 inh=24*
CC1(C)Oc2ccc3ccc(=O)oc3c2/C(=C/N)C1=O	-2%	-27%	-37%	-10%	-36%	.
CCc1ccc2oc(-c3cc(N)ccc3O)nc2c1	4%	-35%	-5%	-5%	?	?
Oc1c(CN2CCOCC2)ccc2ccccc12	-31%	?	-36%	-12%	2.2µM*	1.3*
Cc1cccc(NC(=O)C2SC(=Nc3c(C)cccc3C)C(C(=O)N3CCOCC3)=C2N)c1 (stereo not drawn)	-23%	?	-8%	1%	1.6µM*	16*
O=C(CSc1nc2ccccc2s1)Nc1ccc(Cl)c(C(=O)O)c1	?	50µM*	-38%	0%	2.8µM*	2.8*
COc1ccc(CCNC(=O)CSc2ccccc2)cc1OC	12%	-10%	-14%	-4%	-28%[59 µM]	.
CCN(CC)C(=O)Cn1c(=O)n(-c2ccc(Cl)c(Cl)c2)c(=O)c2c(C)c(C(=O)N(CC)CC)sc21	-5%	-13%	-2%	.	-2%[59 µM]	.
COc1ccccc1Nc1ncc(-c2cccs2)s1	?	?	?	-7%	?	.	RGS4 inh=?
O=c1c(-c2ccc(Cl)cc2)nc2cnc(N3CCOCC3)nc2n1-c1ccccc1	.	.	.	.	10%[0.501 µM]	.
COCCCn1nnnc1SCC(=O)Nc1nc2ccccc2s1	13%	-7%	-5%	.	1%	.
Oc1ccc(COCc2ccccc2)c2cccnc12	45%	?	28µM*	8.9µM*	23%[12.7 µM]	.	JMJD2E inh=23µM*;FDH counter=-36%;JMJD2E MALDI inh=25*
O=c1c2c(-c3ccccc3)csc2ncn1/N=C/c1ccc(O)c([N+](=O)[O-])c1	15%	-30%	-33%	.	?	.
CCCCCCCCC#CCC#CCC#CCCCC(=O)O	.	.	.	.	21%[59 µM]	.
O=C(Nc1ccc(-n2nncc2-c2ccccc2)cc1)c1cccc(F)c1	28%	-15%	-18%	.	9%[59 µM]	.
CCCn1c(CNc2ccccc2O)nc2ccccc21	-7%	?	?	.	?	11*
Oc1ccccc1C=NC1=NN(c2cccc(C(F)(F)F)c2)CC1	-5%	?	?	?	1µM*	0.8*
COC(=O)c1ccccc1NC(=O)Cn1c(SC)c(F)cnc1=O	38%	-4%	-1%	.	0.56µM*	8.9*
CCn1c2ccccc2c2cc(CN3CCN(Cc4cc(OC)c(O)c(OC)c4)CC3)ccc21	?	11µM*	22µM*	.	0.71µM*	18*
Cc1cccc(C)c1OCCn1nnc2ccccc21	8%	17%[57.1 µM]	10%	16%	-3%	.
SMILES	HP1b chromo inh	JMJD2A Tudor	BAZ2B inh	L3MBTL1 inh	G9a inh-1	G9a inh-2	others
COc1ccccc1OCCNC(=O)C1CCN(C(C)=O)CC1	-1%	-13%	-1%	.	?	.
O=C(O)Cc1sc(Nc2ccc(Cl)cc2)nc1-c1cccs1	-4%	-28%	?	-14%	?	.
CCCC(=O)O[C@]1(C(=O)CCl)[C@H](C)C[C@@H]2[C@H]3CCC4=CC(=O)C=C[C@]4(C)[C@@]3(F)C(=O)C[C@@]21C	.	.	.	.	-27%[12.7 µM]	.
Cc1ccc(C)c(CN2C(=O)C3(c4ccccc42)N(c2ccc(Cl)cc2)C(=O)CS3(=O)=O)c1 (stereo not drawn)	11%	-24%	-1%[57.1 µM]	.	-27%[59 µM]	.
O=C(COc1ccc(Cl)cc1)Nc1nnc(S(=O)(=O)N2CCc3ccccc32)s1	-9%	?	?	.	0.89µM*	45*
Cc1cc(NC(=O)N2CCC(CN3CCCCCC3)CC2)ccc1Br	24%	-12%	-7%	.	-33%[59 µM]	.
Cc1ccc(CNc2ccc3c(c2)ncn3C)cc1	-15%	?	?	0%	0.71µM*	8.9*
Cc1ccc(-c2c3c(nc4sc(C(N)=O)c(N)c24)CCC3)cc1	37%	-21%	-4%[57.1 µM]	4%	-10%	.
Cc1cccc(NC(=O)c2c(NC(=O)c3ccccc3)sc3c2CCCC3)c1	-7%	79µM*	56µM*	.	1.3µM*	2*
CCn1c2ccccc2c2cc(CN3CCN(Cc4ccc(Cl)cc4)CC3)ccc21	?	7.9µM*	16µM*	.	0.5µM*	22*
COc1ccc(CNC(=O)CS(=O)(=O)Cc2nc(-c3cccc(OC)c3)oc2C)cc1	16%	-10%	-13%	.	5%	.
CN(C)c1ccc(NC(=O)CN2CCN(S(=O)(=O)c3cc(Cl)ccc3Cl)CC2)cc1	?	?	35µM*	.	1.4µM*	4.5*
O=C(NCC1CCCO1)c1csc2c1CCCCC2 (stereo not drawn)	22%	-8%	3%	1%	0%[59 µM]	.
Cc1cc(OC(C)C(=O)N(Cc2ccco2)Cc2ccco2)cc(C)c1Cl (stereo not drawn)	23%	-19%	12%	.	-1%[59 µM]	.
O=C(CSc1nnc2c(n1)[nH]c1ccccc12)Nc1ccc2c(c1)OCO2	-1%	-19%	-33%	.	1.8µM*	1.6*
Cc1ccc(CSc2nc3c([nH]c4ccccc43)c(=O)n2C)cc1	19%[57 µM]	-11%	0%	.	5%[59 µM]	.

Source: PubChem BioAssay
